Experiment [1] concerns the target Bile acid receptor (Homo sapiens) (UniProt Q96RI1). Description: ATG_IR1_CIS: Attagene CIS-FACTORIAL HepG2 Assay for human Nuclear Receptor Subfamily 1 Group H Member 4 (NR1H4), IR1 submotif (AID 2282946). The following applies: IR1 reporter transcription, actives raise or lower the signal. The method in brief:
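HepG2 cells transiently transfected with multiplexed cis-element reporter units read endogenous transcription factor activity. After 24 h compound exposure, reporter mRNA was quantified by RT-PCR, fluorescent labelling, HpaI digestion and capillary electrophoresis; bidirectional fitting versus DMSO baseline.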

Experiment [2] in a line: ATG_GRE_CIS: Attagene CIS-FACTORIAL HepG2 Assay for human Glucocorticoid Response Elements (GRE) (AID 2282947). To be noted: HepG2 GRE cis-reporter, Attagene multiplex mRNA; actives raise or lower the signal. The method, boiled down: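 Multiplexed cis-reporter mRNA induction, HepG2, 24 h post-dose. RT-PCR, FAM-labelled, HpaI-digested amplicons by CE. Bidirectional fit vs DMSO.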

Experiment [3] is described as follows: ATG_ISRE_CIS: Attagene CIS-FACTORIAL HepG2 Assay for human Interferon Regulatory Factor 1 (IRF1) binding to an Interferon-Stimulated Response Element (ISRE) (AID 2282948). To be noted: HepG2 ISRE cis-reporter (Attagene), mRNA transcription readout; actives raise or lower the signal. The method in brief:
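Signal reflects induction or loss of ISRE-linked reporter mRNA in transiently transfected HepG2 cells after a 24 h treatment, detected by fluorescent RT-PCR fragments on capillary electrophoresis and normalised to DMSO.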

Experiment [4] can be described thus: ATG_M_32_CIS: Attagene CIS-FACTORIAL HepG2 Assay for M32 Transcription Factor (Internal Marker) (AID 2282949).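 Note: background control marker of the multiplexed CIS panel rather than a real target.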 The following applies: HepG2 Attagene cis-factorial M32 reporter, mRNA; actives raise or lower the signal. The method, boiled down:
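Transient MRTU transfection of HepG2; 24 h compound treatment; TriZol RNA, oligo(dT) RT, reporter PCR, 6-FAM primer extension, HpaI cut, CE. Gain/loss of signal vs DMSO.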

Experiment [5] is described as follows: ATG_M_06_CIS: Attagene CIS-FACTORIAL HepG2 Assay for M06 Transcription Factor (Internal Marker) (AID 2282950). To be noted: HepG2 Attagene CIS-FACTORIAL M06 internal marker reporter; actives raise or lower the signal. The method in brief:
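Cells (HepG2, transiently carrying cis-driven reporter units) receive chemical for 24 h before RNA isolation. Reporter cDNA is PCR-amplified, FAM-labelled by primer extension, HpaI-digested and sized on a capillary analyser.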

Experiment [6] concerns the target Hypoxia-inducible factor 1-alpha (Homo sapiens) (UniProt Q16665). In words: ATG_HIF1a_CIS: Attagene CIS-FACTORIAL HepG2 Assay for human Hypoxia Inducible Factor 1 (HIF1A) (AID 2282951). To be noted: HepG2 Attagene cis-factorial HIF1a reporter transcription; actives raise or lower the signal. The method in brief:
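Cis-element reporter constructs were transiently transfected into HepG2 cells, which were treated for 24 h; reporter RNA was reverse-transcribed, amplified, labelled and resolved by capillary electrophoresis.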

Experiment [7] addresses Hepatocyte nuclear factor 6 (Homo sapiens) (UniProt Q9UBC0). Description: ATG_HNF6_CIS: Attagene CIS-FACTORIAL HepG2 Assay for human Hepatocyte Nuclear Factor 6 (HNF6) (AID 2282952). To be noted: HepG2 Attagene cis-factorial HNF6 reporter transcription; actives raise or lower the signal. The method, boiled down: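 Endogenous transcription factor activity in human HepG2 liver cells was captured through cis-regulated reporter constructs. After 24 h treatment, reporter mRNA was measured by RT-PCR with capillary electrophoresis, and activity was fitted in both directions relative to DMSO.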

Experiment [8] addresses Heat shock factor protein 1 (Homo sapiens) (UniProt Q00613). In words: ATG_HSE_CIS: Attagene CIS-FACTORIAL HepG2 Assay for human Heat Shock Transcription Factor 1 (HSE) (AID 2282953). To be noted: HepG2 HSE cis-reporter, Attagene RNA transcription; actives raise or lower the signal. The method in brief:
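Liver-derived HepG2 cells carry transiently introduced multiple reporter units governed by cis promoters. Reporter RNA measured 24 h post-dose through reverse transcription, PCR amplification, fluorescent labelling and capillary electrophoresis, normalised to DMSO.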

Experiment [9] can be described thus: ATG_MRE_CIS: Attagene CIS-FACTORIAL HepG2 Assay for human Metal Responsive Element (MRE) (AID 2282954). To be noted: HepG2 MRE cis-reporter transcription, Attagene multiplex; actives raise or lower the signal. The method in brief: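 Multiplexed cis-reporter assay in human HepG2 liver cells, 24 h incubation with test chemical. Reporter transcripts measured by RT-PCR and capillary electrophoresis; values from bidirectional curve fitting versus DMSO.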

The target in experiment [10] is Paired box protein Pax-6 (Homo sapiens) (UniProt P26367). Description: ATG_Pax6_CIS: Attagene CIS-FACTORIAL HepG2 Assay for human Paired Box 6 (PAX6) (AID 2282956). To be noted: HepG2 CIS-FACTORIAL PAX6 reporter transcription, RNA readout; actives raise or lower the signal. The method in brief:
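Values derive from bidirectional curve fitting of reporter mRNA signal relative to DMSO. HepG2 cells bearing transfected cis-regulated MRTUs were exposed for 24 h; transcripts were read by RT-PCR and capillary electrophoresis.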

Experiment [11] in a line: ATG_PXRE_CIS: Attagene CIS-FACTORIAL HepG2 Assay for human Pregnane X Receptor Element (PXRE) (AID 2282957). The following applies: HepG2 Attagene CIS-FACTORIAL PXRE reporter, mRNA; actives raise or lower the signal. The method, boiled down: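 Endogenous transcription factor activity in HepG2 was gauged through induction of reporter mRNA driven by a cis-regulating promoter element, sampled 24 h post-treatment. Activity was fitted in both directions against DMSO negative control.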

Experiment [12] is described as follows: ATG_RORE_CIS: Attagene CIS-FACTORIAL HepG2 Assay for human RAR-related Orphan Receptor Element (RORE) (AID 2282959). To be noted: HepG2 Attagene cis-factorial RORE reporter, mRNA; actives raise or lower the signal. The method, boiled down: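 Transfect HepG2 with MRTUs; treat 24 h; extract RNA; RT with oligo(dT); PCR with reporter-specific primers; 6-FAM primer extension; HpaI digest 2 h at 37 C; capillary electrophoresis. Fit vs DMSO, bidirectional.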

The nature of experiment [13]: ATG_Sox_CIS: Attagene CIS-FACTORIAL HepG2 Assay for human SRY-box transcription factor (SOX) (AID 2282960). The following applies: HepG2 Attagene cis-factorial SOX reporter, mRNA; actives raise or lower the signal. The method, boiled down: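 Fluorescence-labelled cDNA fragments from reporter transcripts, sized by CE, give the signal. Cells: HepG2, transiently transfected with cis-regulated reporter units. Exposure 24 h; DMSO negative control; bidirectional curve fitting.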

Experiment [14] has as its target Transcription factor Sp1 (Homo sapiens) (UniProt P08047). In words: ATG_Sp1_CIS: Attagene CIS-FACTORIAL HepG2 Assay for human Specificity Protein 1 (Sp1) (AID 2282961). The following applies: HepG2 Sp1 cis-reporter transcription, actives raise or lower the signal. The method, boiled down:
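Chemicals are dosed onto HepG2 cells transfected with multiple cis-promoter reporter constructs, and after 24 h reporter RNA is reverse-transcribed, PCR-amplified and resolved by capillary electrophoresis for fluorescence quantitation; activity is scored up or down against DMSO.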

The nature of experiment [15]: ATG_SREBP_CIS: Attagene CIS-FACTORIAL HepG2 Assay for human Sterol Regulatory Element Binding (SREBP) (AID 2282962). To be noted: HepG2 Attagene cis-factorial SREBP reporter, mRNA; actives raise or lower the signal. The method in brief: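 Values derive from bidirectional curve fitting with DMSO as baseline. The underlying measurement is reporter mRNA from cis-element-regulated units in transiently transfected HepG2, quantified by RT-PCR and capillary electrophoresis after 24 h exposure.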

Experiment [16] deals with Signal transducer and activator of transcription 3 (Homo sapiens) (UniProt P40763). In words: ATG_STAT3_CIS: Attagene CIS-FACTORIAL HepG2 Assay for human Signal Transducer and Activator of Transcription 3 (STAT3) (AID 2282963). The following applies: HepG2, Attagene cis-factorial STAT3 reporter transcription; actives raise or lower the signal. The method, boiled down: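 Cis-factorial format: endogenous transcription factors in HepG2 drive transfected reporter units. After 24 h treatment, reporter RNA was reverse-transcribed, amplified, FAM-labelled and HpaI-digested before CE analysis; activity scored in both directions against DMSO.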
Signal transducer and activator of transcription 3 (Homo sapiens), sequence (P40763 whole entry, looked up): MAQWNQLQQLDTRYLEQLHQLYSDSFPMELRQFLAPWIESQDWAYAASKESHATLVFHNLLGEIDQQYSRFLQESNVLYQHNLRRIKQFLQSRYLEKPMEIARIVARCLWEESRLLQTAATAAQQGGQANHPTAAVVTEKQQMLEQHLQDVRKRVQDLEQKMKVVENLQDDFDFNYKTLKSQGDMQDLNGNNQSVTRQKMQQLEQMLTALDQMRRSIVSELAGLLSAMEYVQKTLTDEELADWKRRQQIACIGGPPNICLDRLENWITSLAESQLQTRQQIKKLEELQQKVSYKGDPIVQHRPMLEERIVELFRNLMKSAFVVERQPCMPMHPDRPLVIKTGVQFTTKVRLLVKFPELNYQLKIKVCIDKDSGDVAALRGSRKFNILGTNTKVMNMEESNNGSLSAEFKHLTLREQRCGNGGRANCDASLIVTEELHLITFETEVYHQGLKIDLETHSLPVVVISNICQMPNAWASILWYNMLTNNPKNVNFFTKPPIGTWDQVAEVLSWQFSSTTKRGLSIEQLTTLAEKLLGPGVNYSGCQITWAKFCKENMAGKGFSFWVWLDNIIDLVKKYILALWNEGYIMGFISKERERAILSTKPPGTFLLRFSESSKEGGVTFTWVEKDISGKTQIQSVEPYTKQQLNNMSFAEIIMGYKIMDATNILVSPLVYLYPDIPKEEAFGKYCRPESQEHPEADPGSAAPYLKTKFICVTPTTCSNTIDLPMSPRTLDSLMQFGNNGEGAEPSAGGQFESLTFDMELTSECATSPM

Experiment [17] in a line: ATG_TA_CIS: Attagene CIS-FACTORIAL HepG2 Assay for human TA Basal Promoter (AID 2282964). The following applies: HepG2 Attagene CIS-factorial TA basal promoter reporter; actives raise or lower the signal. The method in brief:
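Background internal-marker endpoint from a 52-component HepG2 cis-reporter panel. Cells treated 24 h; reporter transcripts quantified via RT-PCR and CE fluorescence against DMSO baseline.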

Experiment [18] is described as follows: ATG_PBREM_CIS: Attagene CIS-FACTORIAL HepG2 Assay for human Phenobarbital-responsive Enhancer Module (PBREM) (AID 2282955). To be noted: HepG2 PBREM cis-reporter, Attagene multiplexed transcription; actives raise or lower the signal. The method in brief: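 Multiplexed cis-reporter readout in human hepatoma HepG2 cells; PBREM-regulated transcript quantified after 24 h exposure by fluorescent RT-PCR fragment analysis. Signal changes up or down fitted relative to DMSO.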

Experiment [19] in a line: ATG_PPRE_CIS: Attagene CIS-FACTORIAL HepG2 Assay for human Peroxisome Proliferator-activated Response Element (PPRE) (AID 2282958). To be noted: HepG2 PPRE cis-element reporter, Attagene transcription factor profiling; actives raise or lower the signal. The method, boiled down:
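DMSO served as negative control and baseline for bidirectional curve fitting. Signal came from PPRE-regulated reporter mRNA in HepG2 cells, measured 24 h post-dosing by RT-PCR, 6-FAM primer extension and capillary electrophoresis.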

Structures are written as SMILES. Calls of active or inactive are those of the source. Rule for the calls: active = hit-call score of the fitted dose curve at least 0.9, where 1 is the maximum; inactive = score below 0.9.

Hypoxia-inducible factor 1-alpha (Homo sapiens), sequence (Q16665 whole entry, looked up): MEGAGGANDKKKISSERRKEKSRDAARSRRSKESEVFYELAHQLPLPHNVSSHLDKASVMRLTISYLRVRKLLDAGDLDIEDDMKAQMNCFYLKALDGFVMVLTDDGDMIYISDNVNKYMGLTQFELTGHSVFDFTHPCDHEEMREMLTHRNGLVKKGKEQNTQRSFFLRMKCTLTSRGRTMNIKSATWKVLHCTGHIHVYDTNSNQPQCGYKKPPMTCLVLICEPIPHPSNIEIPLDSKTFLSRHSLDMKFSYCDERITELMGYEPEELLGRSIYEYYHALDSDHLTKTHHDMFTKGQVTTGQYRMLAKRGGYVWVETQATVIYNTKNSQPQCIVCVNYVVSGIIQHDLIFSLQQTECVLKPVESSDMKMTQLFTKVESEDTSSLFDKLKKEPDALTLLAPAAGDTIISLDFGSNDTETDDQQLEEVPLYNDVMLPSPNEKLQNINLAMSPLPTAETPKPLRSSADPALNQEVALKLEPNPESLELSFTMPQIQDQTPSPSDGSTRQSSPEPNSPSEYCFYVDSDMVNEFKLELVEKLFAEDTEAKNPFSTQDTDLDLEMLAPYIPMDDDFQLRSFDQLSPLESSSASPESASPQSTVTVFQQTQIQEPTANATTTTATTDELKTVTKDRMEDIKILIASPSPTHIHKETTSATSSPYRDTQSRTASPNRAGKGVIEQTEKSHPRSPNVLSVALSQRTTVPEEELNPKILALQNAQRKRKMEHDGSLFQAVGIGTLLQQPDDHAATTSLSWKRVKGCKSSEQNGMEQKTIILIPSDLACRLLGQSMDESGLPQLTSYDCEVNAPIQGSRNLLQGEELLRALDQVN
Paired box protein Pax-6 (Homo sapiens), sequence (P26367 whole entry, looked up): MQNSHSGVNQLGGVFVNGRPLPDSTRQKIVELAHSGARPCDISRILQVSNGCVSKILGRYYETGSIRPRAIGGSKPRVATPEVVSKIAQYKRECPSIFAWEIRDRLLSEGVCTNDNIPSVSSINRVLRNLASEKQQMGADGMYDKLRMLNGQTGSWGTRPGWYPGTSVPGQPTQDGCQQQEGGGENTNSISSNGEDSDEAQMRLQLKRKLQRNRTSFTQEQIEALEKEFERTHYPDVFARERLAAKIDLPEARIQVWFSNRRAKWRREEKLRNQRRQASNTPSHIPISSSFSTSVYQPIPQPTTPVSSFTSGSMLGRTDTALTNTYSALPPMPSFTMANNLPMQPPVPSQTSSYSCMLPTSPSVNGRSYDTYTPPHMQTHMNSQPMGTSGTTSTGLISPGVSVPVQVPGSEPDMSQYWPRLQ
Heat shock factor protein 1 (Homo sapiens), sequence (Q00613 whole entry, looked up): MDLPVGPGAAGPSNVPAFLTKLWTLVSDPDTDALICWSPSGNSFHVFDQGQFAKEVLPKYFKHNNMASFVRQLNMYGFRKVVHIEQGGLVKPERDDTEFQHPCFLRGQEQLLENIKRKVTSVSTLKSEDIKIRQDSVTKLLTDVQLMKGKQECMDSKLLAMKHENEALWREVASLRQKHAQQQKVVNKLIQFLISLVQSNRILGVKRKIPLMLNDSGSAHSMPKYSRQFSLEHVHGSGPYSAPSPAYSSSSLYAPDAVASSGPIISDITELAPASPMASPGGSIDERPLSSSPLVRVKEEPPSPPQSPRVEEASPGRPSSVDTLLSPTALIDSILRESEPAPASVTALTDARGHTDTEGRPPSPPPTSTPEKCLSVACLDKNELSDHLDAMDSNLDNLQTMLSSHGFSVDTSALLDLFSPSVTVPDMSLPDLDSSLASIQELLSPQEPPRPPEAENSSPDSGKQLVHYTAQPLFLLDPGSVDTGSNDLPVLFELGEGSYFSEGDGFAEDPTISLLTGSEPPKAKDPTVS
Transcription factor Sp1 (Homo sapiens), sequence (P08047 whole entry, looked up): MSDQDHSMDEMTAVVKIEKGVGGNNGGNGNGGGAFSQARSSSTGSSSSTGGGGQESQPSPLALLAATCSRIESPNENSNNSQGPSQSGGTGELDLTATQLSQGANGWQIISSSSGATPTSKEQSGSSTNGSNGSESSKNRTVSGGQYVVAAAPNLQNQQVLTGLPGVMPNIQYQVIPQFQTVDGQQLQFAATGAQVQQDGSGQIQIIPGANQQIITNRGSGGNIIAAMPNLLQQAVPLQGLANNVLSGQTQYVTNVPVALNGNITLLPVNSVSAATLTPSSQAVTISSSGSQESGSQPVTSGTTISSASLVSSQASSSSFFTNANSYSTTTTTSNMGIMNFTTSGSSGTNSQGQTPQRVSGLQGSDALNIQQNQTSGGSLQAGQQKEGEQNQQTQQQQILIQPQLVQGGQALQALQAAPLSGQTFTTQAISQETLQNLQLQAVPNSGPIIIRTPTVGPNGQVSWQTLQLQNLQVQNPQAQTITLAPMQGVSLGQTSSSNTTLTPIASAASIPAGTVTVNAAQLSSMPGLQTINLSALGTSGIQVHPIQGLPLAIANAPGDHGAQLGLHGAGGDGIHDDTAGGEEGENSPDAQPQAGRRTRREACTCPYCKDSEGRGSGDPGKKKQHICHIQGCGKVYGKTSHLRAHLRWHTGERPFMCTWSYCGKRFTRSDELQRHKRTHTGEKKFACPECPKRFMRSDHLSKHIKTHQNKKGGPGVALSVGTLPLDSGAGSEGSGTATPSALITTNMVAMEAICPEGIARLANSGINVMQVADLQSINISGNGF
Bile acid receptor (Homo sapiens), sequence (Q96RI1 whole entry, looked up): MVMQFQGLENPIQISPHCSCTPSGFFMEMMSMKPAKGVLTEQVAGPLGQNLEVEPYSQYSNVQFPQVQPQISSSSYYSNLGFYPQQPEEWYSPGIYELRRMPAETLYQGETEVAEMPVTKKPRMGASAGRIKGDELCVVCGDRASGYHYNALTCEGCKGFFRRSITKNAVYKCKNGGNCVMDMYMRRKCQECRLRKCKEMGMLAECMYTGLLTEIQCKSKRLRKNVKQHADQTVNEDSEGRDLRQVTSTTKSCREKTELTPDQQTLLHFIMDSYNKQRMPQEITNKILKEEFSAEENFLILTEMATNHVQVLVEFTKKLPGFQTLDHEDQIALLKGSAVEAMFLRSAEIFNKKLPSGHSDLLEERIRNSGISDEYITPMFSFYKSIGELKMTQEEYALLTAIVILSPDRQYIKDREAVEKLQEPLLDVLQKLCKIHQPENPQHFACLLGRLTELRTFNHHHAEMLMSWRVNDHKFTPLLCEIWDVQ
Hepatocyte nuclear factor 6 (Homo sapiens), sequence (Q9UBC0 whole entry, looked up): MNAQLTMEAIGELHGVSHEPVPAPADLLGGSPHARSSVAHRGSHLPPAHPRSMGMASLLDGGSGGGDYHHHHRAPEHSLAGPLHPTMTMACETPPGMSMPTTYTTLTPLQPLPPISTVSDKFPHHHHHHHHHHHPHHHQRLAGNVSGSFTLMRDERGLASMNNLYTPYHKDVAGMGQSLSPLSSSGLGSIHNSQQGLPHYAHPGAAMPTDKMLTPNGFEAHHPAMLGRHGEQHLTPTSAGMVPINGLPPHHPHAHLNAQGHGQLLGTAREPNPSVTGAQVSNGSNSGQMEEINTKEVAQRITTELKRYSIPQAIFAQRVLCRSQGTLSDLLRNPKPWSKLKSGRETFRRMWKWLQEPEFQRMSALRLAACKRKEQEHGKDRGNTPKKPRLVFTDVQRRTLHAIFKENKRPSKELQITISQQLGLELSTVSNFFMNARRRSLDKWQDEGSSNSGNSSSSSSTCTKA

As a reminder, the AC50 is the concentration giving half of the maximal activity seen. Take `Oc1ccc(C(c2ccc(O)cc2)C(Cl)(Cl)Cl)cc1`: the call in [1], in experiment [2], in experiment [3], in experiment [4], in experiment [5] and in experiment [6] was inactive. Also, the call in experiment [7], in experiment [8], in experiment [9], in [10], in experiment [12] and in experiment [13] was inactive. The molecule was called inactive in experiment [14], in [15], in experiment [16] and in experiment [17]. The AC50 in experiment [11] was 0.498 µM (active).

In the case of `CCOC(=O)C(C)Oc1ccc(Oc2nc3ccc(Cl)cc3o2)cc1` (configuration not stated), the result in [1], in experiment [2], in experiment [3], in experiment [4], in experiment [5] and in experiment [6] was inactive. Besides, the call in experiment [7], in experiment [8], in [9], in experiment [18], in [10] and in experiment [11] was inactive. The molecule was classed as inactive in experiment [19], in [13], in [14], in experiment [15], in [16] and in experiment [17].

For `CCCCCOC(=O)COc1cc(N2C(=O)C3=C(CCCC3)C2=O)c(F)cc1Cl`, the result in experiment [2], in experiment [3], in experiment [4], in [5], in experiment [6] and in [7] was inactive. Further, the molecule was called inactive in [9], in experiment [10], in [12], in experiment [13], in experiment [14] and in [15]. Further, the molecule was called inactive in experiment [16] and in experiment [17]. Further, the AC50 was 87.6 µM (active) in experiment [8] and 10.2 µM (active) in [11].

For the molecule `C=CCOC(Cn1ccnc1)c1ccc(Cl)cc1Cl` (configuration not stated), the outcome in [2], in experiment [3], in experiment [4], in [5], in [7] and in experiment [18] was inactive. Besides, the call in [19], in experiment [12], in experiment [13], in experiment [14], in experiment [16] and in experiment [17] was inactive. For the same molecule, the AC50 is 17.4 µM (active) in experiment [6]; 84.4 µM (active) in [8]; 24.5 µM (active) in [9]; 50 µM (active) in [10]; 4.84 µM (active) in experiment [11]; 6.99 µM (active) in [15].

As for `CC1(C)C(C=C(Cl)Cl)C1C(=O)OCc1cccc(Oc2ccccc2)c1` (configuration not stated), the molecule was classed as inactive in experiment [2], in experiment [3], in experiment [4], in [5], in experiment [6] and in [7]. Besides, the result in [8], in experiment [9], in experiment [18], in experiment [10], in experiment [12] and in [13] was inactive. Moreover, the molecule was classed as inactive in experiment [14], in [15], in experiment [16] and in [17]. In addition, the half-maximal activity concentration (AC50) in experiment [11] was 7.62 µM (active).

`C#CCOC(=O)[C@@H](C)Oc1ccc(Oc2ncc(Cl)cc2F)cc1`: the outcome in experiment [1], in experiment [2], in experiment [3], in experiment [4], in experiment [5] and in experiment [6] was inactive. The call in experiment [7], in experiment [9], in [18], in experiment [10], in experiment [12] and in experiment [13] was inactive. Also, the call in experiment [14], in experiment [15], in [16] and in experiment [17] was inactive. For the same molecule, the AC50 in [11] is 19.1 µM (active); in [19] it was 18 µM (active).

Take `O=C(Nc1ccc([N+](=O)[O-])cc1Cl)c1cc(Cl)ccc1O`: the molecule was classed as inactive in experiment [1], in experiment [2], in [3], in experiment [4], in experiment [5] and in experiment [7]. Besides, the result in [8], in experiment [10], in experiment [19], in experiment [13], in experiment [16] and in experiment [17] was inactive. In addition, the AC50 in [9] was 0.947 µM (active); in experiment [18], 0.7 µM (active); in experiment [11], 0.426 µM (active); in [12] it was 1.19 µM (active); in experiment [14], 0.7 µM (active); in experiment [15], 0.7 µM (active).

These data come from PubChem BioAssay (EPA / NIEHS).
